The panel holds about 83,000 compounds, 20% with a hit somewhere; the sample as a whole holds those more often.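 Note: values are percent growth. 100 is the growth of untreated cells, values between 100 and 0 indicate rising inhibition; between -100 and 0 indicates cell death.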 A number with no mark means an inactive call. Activity calls are given as the source filed them. The calls were made as follows: active = growth percent below 10; inactive = the rest.
Each compound was assayed on NCI-H322M lung (assay: NCI-60 one-dose screen, 48 h (100 = growth as untreated, 0 = no growth, -100 = all killed)). Settings: 10 µM unless noted.

Row | Compound | growth
1 | COc1ccc2c(c1)c(-c1nc(-c3c[nH]c4ncccc34)cs1)cn2CCO | 47.6%
2 | O=C(NNC(=O)c1ccc(NC(=O)c2ccccn2)cc1)Nc1ccc2ccccc2c1 | 103%
3 | COc1ccc(/C=C/C(=O)c2cc(OC)c(OC)c(OC)c2)cc1OCC(=O)Nc1nc2ccc(OC(F)(F)F)cc2s1 | 4.88% (active)
4 | O=C(CN1CCCCCC1)Nc1nc2ccc(NCc3ccc(Cl)cc3)cc2s1 | 108%
5 | CCCCCCCCCCCCCCCCCCOc1ccccc1CC(=O)NCC[N+]1(C)CCCCC1 | 62.7%
6 | COc1cc(-c2nc3sccn3c2-c2ccnc(NCCNS(=O)(=O)c3ccc(Cl)cc3)n2)ccc1F | 70.4%
7 | S=c1nc2oc(-c3ccccc3)c(-c3ccccc3)c2c(/N=C\c2ccco2)[nH]1 | 105%
8 | O=C1Nc2ccccc2/C1=C\c1c[nH]c2ccc(Br)cc12 | 64.2%
9 | COc1ccc(Nc2ncccc2/C=C/C(=O)c2cc(OC)c(OC)c(OC)c2)cc1 | 52%
10 | COc1cc(OC)c(/C=C/C(=O)c2c(O)cc(OC)c(C3CCN(C)CC3)c2OC)c(OC)c1 | -15.8% (active)
11 | N#Cc1c(-c2ccccc2)nc(SCc2nnc(-c3ccc(Cl)cc3)o2)[nH]c1=O | 104%
12 | CC(=O)ON1CCCC(P(=O)(OCCSC(=O)C(C)(C)C)OCCSC(=O)C(C)(C)C)C1=O (stereo not given) | 46.1%
13 | COc1cccc(CCNc2ncnc3c2ncn3Cc2nnc3c4ccccc4c(Cl)nn23)c1 | 52.8%
14 | O=C(CN1CCN(c2cc3c(cc2F)c(=O)c(C(=O)O)cn3C2CC2)CC1)N/N=C/c1ccco1 | 95%
15 | COc1ccc(C2=CC(c3cc(OC)c(OC)c(OC)c3)n3ncnc3N2)cc1 (stereo not given) | 43%
16 | O=C(CI)NC(=O)NC(=O)NCc1ccccc1 | 86.4%
17 | CC[C@]12C=CCN3CC[C@@]4(c5ccc(OC)cc5N(C)[C@H]4[C@@](O)(C(=O)OC)[C@@H]1OC(=O)CCC[P+](c1ccccc1)(c1ccccc1)c1ccccc1)[C@@H]32 | 35.6%
18 | CC1CCN(C(=S)SCC(=O)NC(=O)c2ccccc2)CC1 | 105%
19 | C=C1C(=O)O[C@H]2[C@H]1CC/C(COC(=O)c1cc3cc(Cl)ccc3[nH]1)=C\CC[C@@]1(C)O[C@@H]21 | 44.3%
20 | COC(=O)/C=C1/SC(=Nc2ccc([N+](=O)[O-])cc2)N(CCc2c[nH]c3ccc(O)cc23)C1=O | 87.5%

Row | Compound | growth
21 | COc1ccc(CCN(CC(=O)N(CC(N)=O)C2CCC[C@@H]2OCc2ccccc2)C(=O)CN(C(=O)CN(CCc2ccc(Cl)cc2)C(=O)CN(C(=O)CN(C)Cc2ccccc2F)[C@H](C)C2CCCCC2)[C@H](C)C2CCCCC2)cc1OC (stereo not given in full) | 40.6%
22 | CC(=O)OC[C@]12CC[C@@H]([C@@H](C)c3nnc(-c4ccncc4)o3)[C@@H]1[C@H]1CC[C@@H]3[C@@]4(C)CC[C@H](OC(C)=O)C(C)(C)[C@@H]4CC[C@@]3(C)[C@]1(C)CC2 | 95.9%
23 | COc1ccc(/C(C)=C(/c2ccc(OCCCN(C)C)cc2)c2ccc(OC(=O)c3ccccc3)cc2)cc1 | 87%
24 | COc1ccc2nc(Cl)c(/C=C3\CC(c4ccccc4)=NN(c4ccccc4)C3=O)cc2c1 | 74.6%
25 | CC(C)(C)c1cc(Cl)c(O)c(CNCCO)c1 | 118%
26 | CCS/C(Nc1ccccc1)=C(\C#N)C(=O)Nc1ccc(OC)cc1 | 51.6%
27 | COc1ccc(/C=C/c2c(C(=O)/C=C/c3ccccc3)c(C)nc3ccccc23)cc1 | 28.4%
28 | C#COc1cccc(Nc2ncnc3cc(NC(=O)[C@@H](C)Cl)ccc23)c1 | 38.9% [6.25 µM]
29 | COc1ccc(Cn2cc3c(c2-c2ccccc2)CCc2cnoc2-3)cc1 | 70.2%
30 | Cc1cc2c(cc1C)N(C(=O)CCl)CC(=O)N2 | 95%
31 | Oc1c(CN2CCC(N3CCCCC3)CC2)cc(Cc2cc(CN3CCC(N4CCCCC4)CC3)c(O)c3ncccc23)c2cccnc12 | 19.7%
32 | OCCNCCNC(Cc1ccc(Cl)cc1)c1ccccc1 (stereo not given) | 93.1%
33 | COc1cccc(-c2cc(-c3cccc(Cl)c3)c(C#N)c(=O)[nH]2)c1 | 89.5%
34 | CN(C)CCCNC(=O)c1cncnc1Nc1ccc(OCc2cccc(F)c2)c(Cl)c1 | 4.56% (active)
35 | O=C1Nc2ccccc2C1(c1c[nH]c2ccccc12)c1c[nH]c2ccccc12 | -15.6% (active)
36 | Cc1cc(Nc2ccc(C(=O)N3CCCC3)cc2)nc(NCCCNc2ccnc3cc(Cl)ccc23)n1 | 85.8%
37 | NC1(CO)COC(c2ccccc2)OC1 (stereo not given) | 100%
38 | O=C(CCCCCNC(=O)c1cc(=O)c(O)co1)Nc1ccccc1 | 97.2%
39 | O=S(=O)(NCCNc1nccc(-c2c(-c3cccc(O)c3)nc3occn23)n1)c1ccc(Br)cc1 | 42.3%
40 | C/C(=N\O)c1ccc(NC(=O)CSc2nnc(-c3cc(-c4ccc(S(N)(=O)=O)cc4)nc4ccccc34)n2-c2ccccc2)cc1 | 86.5%
